Measured values from the supplement of paper PMC13380429.

Tested on: Vero E6 infected with SARS-CoV-2
Test: inhibition of SARS-CoV-2 cytopathic effect; higher = more antiviral protection, active = above 15
Conditions: 48 h

Measured: inhibition of SARS-CoV-2 cytopathic effect

C=CCOc1ccccc1OCC(O)CNC(C)C (stereo not given) [oxprenolol]
inactive: 1 nM 1.58% | 8.33 nM -0.87% | 100 nM -1.99% | 833.33 nM -0.79% | 10000 nM -0.79%

CCC(=O)NCC[C@@H]1CCc2ccc3c(c21)CCO3 [ramelteon]
inactive: 1 nM 0.77% | 8.33 nM -0.74% | 100 nM -1.05% | 833.33 nM 0.28% | 10000 nM -10.8%

O=C(OC[C@H]1O[C@@H](OC(=O)c2cc(O)c(O)c(OC(=O)c3cc(O)c(O)c(O)c3)c2)[C@H](OC(=O)c2cc(O)c(O)c(OC(=O)c3cc(O)c(O)c(O)c3)c2)[C@@H](OC(=O)c2cc(O)c(O)c(OC(=O)c3cc(O)c(O)c(O)c3)c2)[C@@H]1OC(=O)c1cc(O)c(O)c(OC(=O)c2cc(O)c(O)c(O)c2)c1)c1cc(O)c(O)c(OC(=O)c2cc(O)c(O)c(O)c2)c1 [tannic-acid]
inactive: 1 nM -0.39% | 8.33 nM 0.91% | 100 nM -0.77% | 833.33 nM -3.86% | 10000 nM -6.77%

CCCCCCCCCCC(CO)CCCCCCCC (stereo not given) [2-octyldodecan-1-ol]
inactive: 1 nM 1.79% | 8.33 nM -0.7% | 100 nM 0.48% | 833.33 nM 0.76% | 10000 nM 0.34%

Nc1ccc(S(=O)(=O)c2ccc(N)cc2)cc1 [dapsone]
inactive: 1 nM -2.51% | 8.33 nM 2.16% | 100 nM 0.46% | 833.33 nM 11.1% | 10000 nM 1.03%

CC(C)NCCN(C(C)C)S(=O)(=O)c1ccc(Cl)cc1Cl
inactive: 1 nM 1.45% | 8.33 nM -1.25% | 100 nM 0.74% | 833.33 nM -2.09% | 10000 nM -5.49%

CC(C)OC(=O)[C@H](C)N[P@](=O)(CO[C@H](C)Cn1cnc2c(N)ncnc21)Oc1ccccc1 [tenofovir-alafenamide]
inactive: 1 nM -2.51% | 8.33 nM -1.55% | 100 nM -0.12% | 833.33 nM -2.51% | 10000 nM 3.48%

c1ccc(CC2=NCCN2)cc1 [tolazoline]
inactive: 1 nM -0.5% | 8.33 nM 0.92% | 100 nM 1.33% | 833.33 nM 2.41% | 10000 nM -0.69%

C=CC(=O)Nc1cccc(Oc2nc(Nc3ccc(N4CCN(C)CC4)cc3OC)ncc2Cl)c1
inactive: 1 nM -1.07% | 8.33 nM 3.52% | 100 nM -0.84% | 833.33 nM -9.12% | 10000 nM -11.8%

C[C@]12CCC(=O)C=C1CC[C@@H]1[C@@H]2CC[C@@]2(C)[C@H]1CC[C@]2(O)C(=O)CO [cortodoxone]
inactive: 1 nM -0.53% | 8.33 nM -0.71% | 100 nM 1.21% | 833.33 nM 0.07% | 10000 nM -1.41%

CN1c2cc3c(cc2N=C(c2ccc(C(=O)O)cc2)c2ccccc21)C(C)(C)CCC3(C)C
inactive: 1 nM 4.92% | 8.33 nM 2.01% | 100 nM -1.76% | 833.33 nM 0.01% | 10000 nM -7.42%

CCc1nc(N)nc(N)c1-c1ccc(Cl)cc1 [pyrimethamine]
inactive: 1 nM 2.57% | 8.33 nM 3.29% | 100 nM 2.35% | 833.33 nM 1.69% | 10000 nM -1.07%

CC1(C)Oc2ccc(C#N)cc2[C@H](N(Cc2ncc[nH]2)c2ccc(Cl)cc2)[C@H]1O
inactive: 1 nM 0.45% | 8.33 nM -1.34% | 100 nM 1.85% | 833.33 nM 2.7% | 10000 nM -1.77%

O=C(CC(c1ccccc1)c1ccccc1)N1CCN(C(c2ccccc2)c2ccccc2)CC1
inactive: 1 nM -0.56% | 8.33 nM -1.82% | 100 nM -3.93% | 833.33 nM 1.53% | 10000 nM 3.27%

S=C(NCCc1ccccn1)Nc1ccc(Br)cn1 [trovirdine]
inactive: 1 nM 2% | 8.33 nM 2.79% | 100 nM 2.61% | 833.33 nM 1.44% | 10000 nM 0.69%

Clc1ccc(C(Cn2ccnc2)OCc2ccc(Sc3ccccc3)cc2)c(Cl)c1 (stereo not given) [fenticonazole]
inactive: 1 nM -3.37% | 8.33 nM 3.19% | 100 nM 0.76% | 833.33 nM 0.19% | 10000 nM 2.21%

CC(C)CCC[C@@H](C)[C@H]1CC[C@H]2[C@@H]3CC=C4C[C@@H](O)CC[C@]4(C)[C@H]3CC[C@]12C [cholesterol]
inactive: 1 nM -1.33% | 8.33 nM 1.96% | 100 nM 1.08% | 833.33 nM -1.83% | 10000 nM 2.29%
